Consider eight molecules from PubChem BioAssay (NCI).

The structures appear in SMILES notation. The panel holds about 83,000 compounds, 20% with a hit somewhere; the sample as a whole holds those more often.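 Single-concentration screen, 48 h exposure, 96-well plates. Endpoint: percent growth. Below 10 = active.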 Unmarked numbers belong to inactive results. Calls of active or inactive are those of the source.

Some test systems named below: HCT-15 colon; HT29 colon; SNB-75 CNS; SNB-19 CNS; U251 CNS; PC-3 prostate; SK-MEL-5 melanoma; UACC-62 melanoma; LOX IMVI melanoma; SK-MEL-28 melanoma; SK-MEL-2 melanoma; EKVX NSCLC; SN12C renal; UO-31 renal; TK-10 renal; ACHN renal; CAKI-1 renal; A498 renal; MOLT-4 leukemia; CCRF-CEM leukemia.
What all share (assay): NCI-60 one-dose screen, 48 h (100 = growth as untreated, 0 = no growth, -100 = all killed)
Common to all, as to conditions: 10 µM unless noted

In the case of `CNC(=O)c1cc(-n2ccc3cc(NC(=O)Nc4ccc(N5CCOCC5)c(C(F)(F)F)c4)ccc32)ccn1`, the growth in the assay on HCT-15 colon is 30.2%; in the assay with HT29 colon, 19.6%; in the assay on SNB-75 CNS, 17.1%; in the assay on SNB-19 CNS, 74.2%; in the assay on U251 CNS, 42%; in the assay with PC-3 prostate, 4.72% (active). In addition, the growth in the assay with SK-MEL-5 melanoma is 4.69% (active); in the assay with UACC-62 melanoma, 13.4%; in the assay on LOX IMVI melanoma, 13.3%; in the assay with SK-MEL-28 melanoma it was 62.9%; in the assay on SK-MEL-2 melanoma it was 68.8%; in the assay with EKVX NSCLC, 65.4%. The growth in the assay on SN12C renal is 55.3%; in the assay on UO-31 renal, 35.2%; with TK-10 renal, 61.3%; in the assay with ACHN renal, 56.9%; in the assay with CAKI-1 renal, 41.3%; in the assay with A498 renal, 70.7%. Moreover, in the assay with MOLT-4 leukemia, the growth is 13.8%.

`COc1cc(/C=C2\C(=O)Nc3ccccc32)ccc1OCc1ccc(F)cc1`: the growth in the assay on HCT-15 colon was 101%; with HT29 colon, 105%; in the assay with SNB-75 CNS it was 106%; in the assay with SNB-19 CNS it was 99.3%; in the assay on U251 CNS, 106%; in the assay on PC-3 prostate it was 101%. Also, the growth is 102% in the assay with SK-MEL-5 melanoma; 92.7% with UACC-62 melanoma; 97.3% with LOX IMVI melanoma; 110% in the assay on SK-MEL-28 melanoma; 107% in the assay on SK-MEL-2 melanoma; 97.7% in the assay on EKVX NSCLC. Besides, the growth in the assay with SN12C renal was 100%; in the assay on UO-31 renal, 84.7%; with TK-10 renal, 130%; in the assay on ACHN renal, 102%; in the assay on A498 renal, 89.2%; in the assay with CCRF-CEM leukemia, 102%. In addition, the growth with MOLT-4 leukemia is 96.8%.

As to `O=C(NNc1nc2cc(F)c(F)cc2n2c(CN3CC4CNCC4C3)ccc12)c1ncccn1` (stereo not given), the growth is 19.8% with HCT-15 colon; 23.5% in the assay with HT29 colon; 52.1% in the assay with SNB-75 CNS; 29.9% in the assay on SNB-19 CNS; 17.3% in the assay on U251 CNS; 17.6% in the assay on PC-3 prostate. Further, the growth in the assay on SK-MEL-5 melanoma is -33.8% (active); in the assay on UACC-62 melanoma, -20.1% (active); with LOX IMVI melanoma it was 1.73% (active); with SK-MEL-28 melanoma it was 29.3%; in the assay on SK-MEL-2 melanoma, 9.68% (active); with EKVX NSCLC it was 20%. The growth with SN12C renal is 25.8%; in the assay on UO-31 renal, 13.6%; in the assay with TK-10 renal, 16.2%; in the assay with ACHN renal it was 12.7%; with A498 renal, 18.7%.

Take `C[C@@H](Nc1ncnc2ccc(-c3cnc(Cl)c(NS(C)(=O)=O)c3)cc12)c1ccccc1`: the growth is 66% with HCT-15 colon; 64.6% in the assay with HT29 colon; -14.7% (active) with SNB-75 CNS; 64% in the assay with SNB-19 CNS; 67.9% with U251 CNS; 41.5% in the assay on PC-3 prostate. In addition, the growth with SK-MEL-5 melanoma was 66.3%; in the assay on UACC-62 melanoma, 35.6%; in the assay with LOX IMVI melanoma it was 40.2%; in the assay on SK-MEL-28 melanoma, 50.4%; in the assay on SK-MEL-2 melanoma, 53.7%; in the assay on EKVX NSCLC it was 19.8%. In addition, the growth in the assay with SN12C renal was 30.1%; with UO-31 renal it was 26.9%; in the assay on TK-10 renal it was 3.2% (active); with ACHN renal, 43.1%; with A498 renal it was -22.2% (active); with CCRF-CEM leukemia, 42.6%. In addition, the growth in the assay on MOLT-4 leukemia is 20.8%.

For the molecule `NC(N)=Nc1ccc(Oc2cccc(NC(N)=Nc3ccc(I)cc3F)c2)cn1`, the growth is 87.4% in the assay on HCT-15 colon; 31.8% in the assay on HT29 colon; 77.5% with SNB-75 CNS; 26.3% in the assay on SNB-19 CNS; 46.1% with U251 CNS; 28.1% in the assay on PC-3 prostate. In addition, the growth in the assay on SK-MEL-5 melanoma was 48.8%; in the assay on UACC-62 melanoma it was 63%; in the assay with LOX IMVI melanoma, 12.8%; in the assay on SK-MEL-28 melanoma, 71.9%; in the assay with SK-MEL-2 melanoma, 86.8%; with EKVX NSCLC, 63%. The growth in the assay on SN12C renal was 39.4%; with UO-31 renal, 83.8%; in the assay on TK-10 renal, 71.3%; in the assay on ACHN renal, 94.9%; with A498 renal, 49%; in the assay with CCRF-CEM leukemia it was 43.2%. Also, the growth in the assay with MOLT-4 leukemia is 42.8%.

Take `O=C(O)c1ccc(-n2cc(CNc3cc(F)c(F)c(F)c3)c(-c3ccc(F)cc3)n2)cc1`: the growth with HCT-15 colon is 68.1%; in the assay with HT29 colon, 108%; with SNB-75 CNS, 100%; in the assay on SNB-19 CNS, 95.3%; with U251 CNS, 97.8%; with PC-3 prostate, 79.2%. In addition, the growth in the assay with SK-MEL-5 melanoma was 81.2%; in the assay on UACC-62 melanoma it was 64.9%; in the assay with LOX IMVI melanoma, 105%; with SK-MEL-28 melanoma, 85.9%; in the assay on SK-MEL-2 melanoma it was 78.7%; with EKVX NSCLC, 85.6%. The growth with SN12C renal was 91.9%; with UO-31 renal, 77.4%; in the assay with TK-10 renal, 150%; in the assay with ACHN renal, 71.4%; with A498 renal it was 97.6%; in the assay with CCRF-CEM leukemia it was 82.7%. Further, in the assay with MOLT-4 leukemia, the growth is 74.2%.

Regarding `CCc1cccc(NC(=O)CNc2cc(S(=O)(=O)N(C)C)cc(C)c2C)c1`, the growth in the assay with HCT-15 colon was 106%; in the assay with HT29 colon, 104%; in the assay on SNB-75 CNS it was 47%; in the assay on SNB-19 CNS, 97.3%; in the assay with U251 CNS, 104%; in the assay with PC-3 prostate, 81.6%. Also, the growth is 82.8% with SK-MEL-5 melanoma; 72.5% with UACC-62 melanoma; 89.9% in the assay with LOX IMVI melanoma; 99.5% with SK-MEL-28 melanoma; 102% in the assay with SK-MEL-2 melanoma; 50.7% in the assay on EKVX NSCLC. Besides, the growth was 69.4% in the assay on SN12C renal; 48.5% with UO-31 renal; 65% with TK-10 renal; 91.3% in the assay on ACHN renal; 50.5% in the assay with CAKI-1 renal; 35.5% in the assay with A498 renal. The growth in the assay on MOLT-4 leukemia is 82.4%.

With `O=C1CCC(N2C(=O)c3ccc(NS(=O)(=O)c4ccccc4OC(F)(F)F)cc3C2=O)C(=O)N1` (stereo not given), the growth in the assay on HCT-15 colon was 7.77% (active); with HT29 colon, 78.4%; in the assay on SNB-75 CNS, 58%; in the assay with SNB-19 CNS, 39.6%; in the assay with U251 CNS, 75.8%; with PC-3 prostate, 46.4%. Besides, the growth was 45.9% in the assay on SK-MEL-5 melanoma; 93.3% in the assay on UACC-62 melanoma; 105% in the assay with LOX IMVI melanoma; 66.8% with SK-MEL-28 melanoma; 83.7% in the assay on SK-MEL-2 melanoma; 78.8% in the assay with EKVX NSCLC. Moreover, the growth is 47.8% with SN12C renal; 3.53% (active) with UO-31 renal; 63.4% with TK-10 renal; 87.5% in the assay on ACHN renal; 28.5% in the assay on A498 renal; 13.2% in the assay with CCRF-CEM leukemia. Also, the growth with MOLT-4 leukemia was 2.34% (active).
